KLK7 zymogen act: proKLK7 zymogen activators, primary screen, biochemical, fluorescence intensity. Kallikrein-7 (Homo sapiens), P49862. purified proKLK7, EDANS-DABCYL substrate fluorescence; 100% is mature enzyme control, 0% vehicle. activation, % at 7 µM. 0.9% of 370,000 active. AID 652039, 2013;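 active means activation above the mean of all tested compounds plus 3 SD, computed per campaign excluding outliers beyond control limits, cut at about 13% in these data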
ADAM17 inh: ADAM17 inhibitors, primary screen, biochemical, QFRET | Disintegrin and metalloproteinase domain-containing protein 17 (Homo sapiens), P78536 | recombinant ADAM17, EDANS/DABCYL FRET peptide cleavage | inhibition, % at 6.95 µM | 0.83% of 370,000 active | AID 720648, 2013;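 active means inhibition above the mean of compounds lying between control limits plus 3 SD, set per campaign, cut at about 8.5% in these data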;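 further: 0% = DMSO-only wells as the low control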
ADAM10 inh: human ADAM10 inhibitors, primary screen, biochemical, QFRET, HTS; Disintegrin and metalloproteinase domain-containing protein 10 (Homo sapiens), O14672; recombinant ADAM10, EDANS/DABCYL FRET peptide cleavage, 3 h; inhibition, % at 7 µM; 0.62% of 370,000 active; AID 720582, 2013;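 active means inhibition above a per-campaign cutoff equal to the mean of compounds falling between control-based bounds plus 3 SD, cut at about 20% in these data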;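 further: 0% = DMSO wells while the 100% control is not disclosed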
GC-A act: GC-A stimulated cGMP production enhancers – HEK293 GC-A cells, cGMP TR-FRET, EC30 ANP, primary screen; Atrial natriuretic peptide receptor 1 (Homo sapiens), P16066; 0% at EC30 ANP, 100% saturating ANP; activation, % at 10 µM; 0.14% of 370,000 active; AID 1671463, 2021; in the data active means activation above about 40%
Target sequence (P16066 whole entry, looked up): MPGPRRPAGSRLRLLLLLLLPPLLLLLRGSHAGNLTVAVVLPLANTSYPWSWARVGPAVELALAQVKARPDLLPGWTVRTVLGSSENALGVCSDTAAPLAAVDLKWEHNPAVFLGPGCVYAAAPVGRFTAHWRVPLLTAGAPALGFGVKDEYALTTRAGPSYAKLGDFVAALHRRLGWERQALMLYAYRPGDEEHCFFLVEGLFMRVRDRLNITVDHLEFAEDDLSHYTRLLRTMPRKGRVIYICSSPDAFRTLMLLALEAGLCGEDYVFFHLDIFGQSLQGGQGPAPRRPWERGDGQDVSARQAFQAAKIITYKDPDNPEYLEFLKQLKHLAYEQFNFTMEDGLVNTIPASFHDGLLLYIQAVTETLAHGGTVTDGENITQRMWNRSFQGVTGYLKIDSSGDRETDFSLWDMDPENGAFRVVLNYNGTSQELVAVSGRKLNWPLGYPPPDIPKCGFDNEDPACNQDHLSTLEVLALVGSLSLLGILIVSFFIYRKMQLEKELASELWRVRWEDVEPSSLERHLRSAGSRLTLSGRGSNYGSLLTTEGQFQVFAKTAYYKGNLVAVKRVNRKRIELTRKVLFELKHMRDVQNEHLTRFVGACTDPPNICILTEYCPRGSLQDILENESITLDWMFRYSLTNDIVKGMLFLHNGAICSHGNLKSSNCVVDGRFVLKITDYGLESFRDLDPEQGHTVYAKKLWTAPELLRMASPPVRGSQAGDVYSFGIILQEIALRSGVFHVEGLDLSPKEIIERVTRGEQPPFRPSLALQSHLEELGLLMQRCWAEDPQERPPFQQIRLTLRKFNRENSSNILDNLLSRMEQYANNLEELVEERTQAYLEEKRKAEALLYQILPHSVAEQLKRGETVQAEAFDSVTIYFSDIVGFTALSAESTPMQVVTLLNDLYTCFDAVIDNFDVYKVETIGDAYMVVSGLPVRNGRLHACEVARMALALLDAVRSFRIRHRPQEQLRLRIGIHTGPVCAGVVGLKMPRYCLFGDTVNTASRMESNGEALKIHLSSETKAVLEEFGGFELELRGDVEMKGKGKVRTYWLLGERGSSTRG
GC-B act: human GC-B receptor activators, primary screen, HEK293 GC-B cells, cGMP TR-FRET, EC30 CNP. Atrial natriuretic peptide receptor 2 (Homo sapiens), P20594. 0% at EC30 CNP, 100% saturating CNP. activation, % at 10 µM. 0.11% of 370,000 active. AID 1920062, 2024;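 active means activation at 10 µM reaching about 35% in either raw or pattern-adjusted values, limit read from the data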
proKLK7 act conf: proKLK7 zymogen activators, confirmation, biochemical, fluorescence intensity, triplicate; shares compounds with KLK7 zymogen act; purified proKLK7, EDANS-DABCYL substrate fluorescence; scaled: vehicle 0, mature enzyme 100; activation, % at 7 µM; 68% of 3,200 active; AID 686949, 2013;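 active means activation, as change over the incubation, above the mean of all tested compounds plus 3 SD, cut at about 13% in these data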
EDANS-DABCYL int: EDANS-DABCYL substrate optical interference, artefact control for kallikrein-7 zymogen activator project, biochemical, fluorescence intensity, high throughput | shares compounds with KLK7 zymogen act | no enzyme, 4 h; solvent 0%, active enzyme control 100% | activation, % at 7 µM | 80% of 3,200 active;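 active means activation above the all-compound mean plus 3 SD, ignoring values outside control-based bounds, cut at about 4.8% in these data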;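 further: value is the 4 h activation minus the activation read at time zero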
K7 EDANS ctr: optically interferes with EDANS-DABCYL fluorescence, kallikrein-7 activator counter-screen; EC50, µM; EDANS-DABCYL peptide fluorescence interference, no enzyme; 20% of 250 active; shares compounds with KLK7 zymogen act;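 active means compounds that raise the fluorescence signal in this interference counterscreen, with EC50 at or below 10 µM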;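 further: intact quenched peptide substrate alone read at 355 nm excitation and 520 nm emission; signal is fluorescence gain from T0 to T4 after four hours at room temperature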
An asterisk follows results filed as active; i = inactive; x = no result shown; ! = not active in a repeat. The list is not random: actives were taken first. Their share in the collection is about 2.2%.

SMILES | KLK7 zymogen act | ADAM17 inh | ADAM10 inh | GC-A act | GC-B act | proKLK7 act conf | EDANS-DABCYL int | others
Oc1ccc2ccccc2c1C=Nc1ccccc1-c1nc2ccccc2[nH]1 | 38* | i | i | -3 | -3 | -43 | -39
COC(=O)[C@]12C[C@H](CC(=O)NCC3CCCCC3)C(=O)N(Cc3ccc(Cl)cc3Cl)C1=C[C@H](C(C)C)O[C@@H]2C1CC1 | 0 | -1 | 0 | -2 | -3 | x | x
COc1ccc(Cn2c(N)c(C#N)c3nc4ccccc4nc32)cc1 | 7 | i | i | 34 | 31 | x | x
CC(C)(C)c1ccc(S(=O)(=O)NC(=O)C2(C)CCN2C(=O)Cc2ccccc2Cl)cc1 (configuration not stated) | 0 | -3 | -2 | -1 | 2 | x | x
CC(=O)Nc1nonc1NC(C)=O | 0 | 0 | 2 | 0 | 7 | x | x
COc1c2c(cc3ccc(=O)oc13)CCO2 | 20* | -139 | -334 | 2 | -1 | 28* | 29*
Nc1ccc2c(C(F)(F)F)cc(=O)oc2c1 | 36* | i | i | 12 | -2 | 88* | 86*
CN1CCN(S(=O)(=O)c2ccc(NC(=O)Nc3cccc(Cl)c3)cc2)CC1 | 0 | -2 | 2 | -1 | 1 | x | x
COc1cc(-c2cc(=O)c3ccc(O)cc3o2)cc(OC)c1OC | 15* | -42 | -201 | 7 | -2 | 5 | 8.7*
COc1ccc(Cl)c2c1[nH]c1nc(SCc3ccccn3)nnc12 | 0 | 1 | 8 | 26 | 21 | x | x
CC1(C)Cc2c(sc(NC(=O)c3ccc(S(=O)(=O)N4CCCCCC4)cc3)c2C(N)=O)C(C)(C)N1 | 31* | -18 | -32 | -6 | 4 | 33* | 31*
O=C(N/N=C/c1cn(-c2cccs2)nc1-c1ccccc1)c1ccc(O)cc1 | 1 | 3 | 3 | -3 | 0 | x | x
CC1(C)CC(=O)c2cc(OCC(=O)O)ccc2O1 | 14* | -339 | i | 7 | -2 | 42* | 48*
COC(=O)CC1=C(C(=O)OC)[C@@H](c2ccccc2[N+](=O)[O-])C(C#N)=C(N)O1 | 38* | -13 | -40 | -1 | -2 | 90* | 71* | K7 EDANS ctr=8.7*
COC(=O)c1cc(N=CC2=C(O)CC(C)(C)CC2=O)cc(C(=O)OC)c1 | 25* | -91 | -314 | 0 | 4 | 47* | 45*
CC1=C(C(=O)OCC2CCCO2)C(c2ccncc2)C2=C(CC(C)(C)CC2=O)N1 (configuration not stated) | 13* | -163 | -487 | 1 | -2 | 21* | 29*
CC(C)C[C@@H]1COc2cc(Br)ccc2S(=O)(=O)N1Cc1cn(Cc2ccccc2)nn1 | 1 | -5 | -11 | 0 | 3 | x | x
CCNC(=O)N(C)[C@H]1C[C@H]2c3[nH]c4cccc(-c5ccc6c(c5)OCO6)c4c3CCN2C[C@H]1[C@H](C)O | -1 | -22 | -74 | 6 | 0 | x | x
c1ccc(-c2c[nH]c3cccc(-c4cc5ccccc5o4)c23)cc1 | -39 | -214 | i | -6 | 2 | x | x
COC1=C[C@H](C(=O)NCCNC(C)=O)[C@@]2(C)Cc3ccccc3[C@H]2CC1=O | 1 | 0 | -3 | -1 | 9 | x | x
O=c1c(-c2cccs2)nc2ccccc2n1C(c1ccccn1)c1nc2ccccc2[nH]1 (configuration not stated) | 17* | -311 | i | -2 | -14 | 13 | 14*
COc1ccc(N(CC(=O)Nc2cc(C)cc(C)c2)S(=O)(=O)c2ccccc2[N+](=O)[O-])c(OC)c1 | 0 | 7 | 13 | 1 | -5 | x | x
CCn1c2ccccc2c2cc(NC(=O)COC(=O)c3cccc(F)c3F)ccc21 | 0 | 0 | 0 | 0 | -10 | x | x
CN(C(=O)NC(=O)C1=C(N2CCOCC2)/C(=C/c2ccccc2)CC1)S(C)(=O)=O | 146* | -100 | -296 | 2 | -3 | 342* | 332*
CC1=Nc2ccc(C)cc2/C1=C/c1c(N)n2oc(C)cc2nc1=O | 48*! | -19 | -28 | 6 | -2 | 25* | 35*
SMILES | KLK7 zymogen act | ADAM17 inh | ADAM10 inh | GC-A act | GC-B act | proKLK7 act conf | EDANS-DABCYL int | others
Cn1c2nc(=O)[nH]c(=O)c-2cc2ccccc21 | 70* | i | i | 10 | 0 | 67* | 65*
C=CCN1[C@H](CC(C)C)COc2cccc(N3CCSCC3)c2S1(=O)=O | 0 | 1 | 5 | 1 | -2 | x | x
COc1ccc(CN[C@@H]2CC[C@@]34CCCN3C(=O)CCC[C@H]4C2)cc1OC | x | -2 | -1 | 0 | -1 | x | x
O=C(Cc1ccccc1)Nc1ccc2oc(-c3cccnc3)nc2c1 | 22* | -162 | i | 5 | 8 | -10 | -9
COc1ccc(S(=O)(=O)N2CCN(CC(=O)N3CCc4ccccc4C3)CC2)cc1OC | 0 | -7 | -1 | -1 | -2 | x | x
N#CC1=C(N)Oc2cc(N)ccc2C1c1ccc(F)cc1 (configuration not stated) | 3 | -13 | -56 | 16 | 9 | x | x
Cc1cccc(OCC(C)CN2CCC(C(O)(c3ccccc3)c3ccccc3)CC2)c1 (configuration not stated) | 0 | -1 | 1 | -13 | -10 | x | x
CCCC[C@@H]1C(=O)N2N=Cc3cc4ccccc4cc3[C@H]2N2N=Cc3cc4ccccc4cc3[C@@H]12 | -4 | -24 | -69 | -1 | 10 | x | x
C/C(=N\NC(=O)c1ccncc1)c1cc2ccccc2oc1=O | 0 | -2 | 1 | 1 | 3 | x | x
COc1ccc(Cn2cc(COC(=O)Nc3ccc(F)cc3)nn2)cc1 | 0 | -1 | 3 | 3 | 2 | x | x
C=CCN1[C@H](C)COc2cc(F)ccc2S1(=O)=O | 0 | -3 | 6 | -1 | -1 | x | x
O=C1N/C(=C/c2ccc(N3CCOCC3)o2)C(=O)N1c1ccccc1 | 20* | -7 | -27 | 6 | 8 | 10 | 10*
N#Cc1c(N2CCCCC2)nc(N)c2c(N)nc3c(c12)CC(CCl)O3 (configuration not stated) | 14* | -181 | i | 21 | 4 | -149 | -159
O=C(Nc1ccccc1)c1ccccc1N=Cc1cccc(O)c1 | 32* | -247 | i | -5 | -1 | 15* | 17*
c1ccn2c(c1)nc1c2nc2ccccn21 | 81* | i | i | -11 | -9 | 70* | 73*

High-throughput results as filed in PubChem BioAssay.
